Test results published in the supplement of paper PMC12645437, “Orthogonal IMiD-Degron Pairs Induce Selective Protein Degradation in Cells” (ACS Chemical Biology, 2025).
The full ranking holds about 8,300 sequences; the median of “log2 fold change of degron read counts, EGFP-low vs EGFP+ sorted cells (limma voom), compound-induced degradation” is about -1.1, and the highest 2% start at about 3.2. Shown is part of a subset that was picked to be rich in the highest values.

Biological target: T1, CRBN, Q96SW2
T1 chain: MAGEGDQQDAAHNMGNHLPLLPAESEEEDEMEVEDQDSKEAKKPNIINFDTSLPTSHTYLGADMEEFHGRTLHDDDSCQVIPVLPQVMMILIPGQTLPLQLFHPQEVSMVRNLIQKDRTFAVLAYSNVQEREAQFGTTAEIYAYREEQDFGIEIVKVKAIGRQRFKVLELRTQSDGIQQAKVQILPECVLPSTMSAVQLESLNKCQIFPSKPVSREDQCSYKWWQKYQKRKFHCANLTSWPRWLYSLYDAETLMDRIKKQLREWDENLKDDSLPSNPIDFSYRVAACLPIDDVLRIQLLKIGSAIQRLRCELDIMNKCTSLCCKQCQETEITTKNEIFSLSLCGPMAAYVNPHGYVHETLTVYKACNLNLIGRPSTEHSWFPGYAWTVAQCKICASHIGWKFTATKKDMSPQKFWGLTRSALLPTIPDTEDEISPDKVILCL
Test: log2 fold change of degron read counts, EGFP-low vs EGFP+ sorted cells (limma voom), compound-induced degradation; higher = more compound-induced degradation of the degron-EGFP fusion; degrons are variants of IKZF1/3 zinc finger 2; compound dose not given here
Settings: Jurkat, 18 h

[1] = compound: compound 19 (5-tert-butyl-thalidomide)
[2] = compound: compound 22 (5-morpholino-thalidomide)
[3] = compound: compound 33 (diphenyl IMiD analogue)
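Note: pooled lentiviral library of zinc finger degron-EGFP fusions in mCherry-positive Jurkat cells, FACS-sorted after compound exposure, with degron abundance counted by next-generation sequencing.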

Sequence	log2 fold change of degron read counts [1]	log2 fold change of degron read counts [2]	log2 fold change of degron read counts [3]	log2 fold change of degron read counts (compound: thalidomide)
FDCPICGHFFTQKGNLLRHIKL [46F_47D_49P_50I_52G_53H_54F_55F_67L_, Q9UKT9]	-1.89	-2.22	-1.79	-1.75
FICDVCGAWFTQKGNLLRHIKL [46F_47I_49D_50V_52G_53A_54W_55F_67L_, Q9UKT9]	-2.55	-1.74	-0.491	-1.83
FMCPQCGARFTQKGNLLRHIKL [46F_47M_49P_50Q_52G_53A_54R_55F_67L_, Q9UKT9]	-1.45	-1.19	0.32	-0.605
FGCNVCGAEFTQKGNLLRHIKL [46F_47G_49N_50V_52G_53A_54E_55F_67L_, Q9UKT9]	-2.62	-1.85	-0.606	-0.925
FTCNQCGRVFTQKGNLLRHIKL [46F_47T_49N_50Q_52G_53R_54V_55F_67L_, Q9UKT9]	-2.75	-3.29	-2.33	-2.08
FNCNVCGAPFTQKGNLLRHIKL [46F_47N_49N_50V_52G_53A_54P_55F_67L_, Q9UKT9]	1	-0.317	-0.912	-0.29
FHCPVCGAPFTQKGNLLRHIKL [46F_47H_49P_50V_52G_53A_54P_55F_67L_, Q9UKT9]	3.2	2.86	2.5	1.82
FECPVCGAPFTQKGNLLRHIKL [46F_47E_49P_50V_52G_53A_54P_55F_67L_, Q9UKT9]	1.88	-0.29	1.64	2.65
FNCDVCGAPFTQKGNLLRHIKL [46F_47N_49D_50V_52G_53A_54P_55F_67L_, Q9UKT9]	0.937	-0.417	-1.71	-1.34
FVCPVCGAPFTQKGNLLRHIKL [46F_47V_49P_50V_52G_53A_54P_55F_67L_, Q9UKT9]	1.79	3.33	2.13	3.19
FMCPVCGAPFTQKGNLLRHIKL [46F_47M_49P_50V_52G_53A_54P_55F_67L_, Q9UKT9]	2.53	3.59	3.09	2.96
FNCPVCGAPFTQKGNLLRHIKL [46F_47N_49P_50V_52G_53A_54P_55F_67L_, Q9UKT9]	3.41	2.62	1.33	2.25
FWCPVCGAPFTQKGNLLRHIKL [46F_47W_49P_50V_52G_53A_54P_55F_67L_, Q9UKT9]	3.23	2.92	2.67	1.06
FTCPVCGAPFTQKGNLLRHIKL [46F_47T_49P_50V_52G_53A_54P_55F_67L_, Q9UKT9]	1.88	3.16	2.41	3.03
FYCDVCGAPFTQKGNLLRHIKL [46F_47Y_49D_50V_52G_53A_54P_55F_67L_, Q9UKT9]	3.09	2.39	1.86	-0.588
FYCNVCGAPFTQKGNLLRHIKL [46F_47Y_49N_50V_52G_53A_54P_55F_67L_, Q9UKT9]	2.95	2.35	1.69	-0.11
FYCPVCGAPFTQKGNLLRHIKL [46F_47Y_49P_50V_52G_53A_54P_55F_67L_, Q9UKT9]	3.48	3.24	2.82	1.62
FCCDICGAFFTQKGNLLRHIKL [46F_47C_49D_50I_52G_53A_54F_55F_67L_, Q9UKT9]	-0.849	-1.43	-0.311	-2.26
FSCPQCGAHFTQKGNLLRHIKL [46F_47S_49P_50Q_52G_53A_54H_55F_67L_, Q9UKT9]	-1.06	-2.04	-0.649	-1.51

Sequence	log2 fold change of degron read counts [1]	log2 fold change of degron read counts [2]	log2 fold change of degron read counts [3]	log2 fold change of degron read counts (compound: thalidomide)
FSCSVCGHMFTQKGNLLRHIKL [46F_47S_49S_50V_52G_53H_54M_55F_67L_, Q9UKT9]	-2.17	-2.85	-2.33	-2.67
FHCNICGAGFTQKGNLLRHIKL [46F_47H_49N_50I_52G_53A_54G_55F_67L_, Q9UKT9]	1.76	0.175	1.2	-0.885
FSCPICGRFFTQKGNLLRHIKL [46F_47S_49P_50I_52G_53R_54F_55F_67L_, Q9UKT9]	-0.54	-1.4	-0.477	-1.17
FKCEICGRDFTQKGNLLRHIKL [46F_47K_49E_50I_52G_53R_54D_55F_67L_, Q9UKT9]	-3.16	-3.46	-3.24	-2.51
FYCPICGRFFTQKGNLLRHIKL [46F_47Y_49P_50I_52G_53R_54F_55F_67L_, Q9UKT9]	-0.827	-0.851	-1	-2.07
LLCEICGFACTQKGNLLRHIKL [46L_47L_49E_50I_52G_53F_54A_55C_67L_, Q9UKT9]	0.644	-0.727	0.56	1.35
FLCDQCGAYFTQKGNLLRHIKL [46F_47L_49D_50Q_52G_53A_54Y_55F_67L_, Q9UKT9]	-3.04	-2.52	-2.25	-2.41
LYCEICGFQCTQKGNLLRHIKL [46L_47Y_49E_50I_52G_53F_54Q_55C_67L_, Q9UKT9]	3.53	3.71	2.78	1.8
LQCEICGFQCTQKGNLLRHIKL [46L_47Q_49E_50I_52G_53F_54Q_55C_67L_, Q9UKT9]	0.99	0.223	1.43	3.3
LSCEICGFQCTQKGNLLRHIKL [46L_47S_49E_50I_52G_53F_54Q_55C_67L_, Q9UKT9]	2.4	1.95	0.752	1.19
LACEICGFQCTQKGNLLRHIKL [46L_47A_49E_50I_52G_53F_54Q_55C_67L_, Q9UKT9]	3.16	2.06	0.631	0.66
LLCEICGFQCTQKGNLLRHIKL [46L_47L_49E_50I_52G_53F_54Q_55C_67L_, Q9UKT9]	0.49	-0.719	0.751	1.99
LFCEICGFQCTQKGNLLRHIKL [46L_47F_49E_50I_52G_53F_54Q_55C_67L_, Q9UKT9]	3.43	3.41	1.96	2.09
LCCEICGFQCTQKGNLLRHIKL [46L_47C_49E_50I_52G_53F_54Q_55C_67L_, Q9UKT9]	1.95	1.72	1.6	1.91
LECEICGFQCTQKGNLLRHIKL [46L_47E_49E_50I_52G_53F_54Q_55C_67L_, Q9UKT9]	-0.896	-1.36	0.772	2.01
LDCEICGFQCTQKGNLLRHIKL [46L_47D_49E_50I_52G_53F_54Q_55C_67L_, Q9UKT9]	-0.786	-1.68	-1.53	-0.616
LWCEICGFQCTQKGNLLRHIKL [46L_47W_49E_50I_52G_53F_54Q_55C_67L_, Q9UKT9]	3.2	3.49	2.53	1.13
LICEICGFQCTQKGNLLRHIKL [46L_47I_49E_50I_52G_53F_54Q_55C_67L_, Q9UKT9]	0.761	2.3	2.38	3
LMCEICGFQCTQKGNLLRHIKL [46L_47M_49E_50I_52G_53F_54Q_55C_67L_, Q9UKT9]	0.286	0.912	2.55	2.04
